Reference: PubChem BioAssay AID1159580 (chemical genetic matrix, 2015)
Hit rate of the full screen: of about 5,500 compounds, about 2,000 (36%) were called active. Inconclusive results (about 18%) are left out. Rule as the data show it: active = normalized growth mostly below about 0.91 (no sharp cut-off); inconclusive = no clear call, values can overlap the other calls; inactive = mostly above about 0.92. Some of the results follow.

Experiment: chemical genetic growth profiling, strain panel (AID 1159580);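 also: tested at 20 µM; growth read once vehicle control cultures reached saturation at 30 °C; 1 = growth at the plate median or of vehicle wells; lower values mean less growth of the strain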
Conditions: growth OD

Measured: normalized growth

CC1(C)C(=O)C=C[C@@]2(C)C1CC(=O)[C@@]1(C)C3=CC(=O)O[C@@H](c4ccoc4)[C@]3(C)CCC12 (some centres undefined)
inactive: S. cerevisiae deletion strains, locus YBR021W, strain FUR4, active compounds read low 0.994 | S. cerevisiae deletion strains, locus YBR229C, strain ROT2, active compounds read low 1 | S. cerevisiae deletion strains, locus YCL029C, strain bik1, active compounds read low 0.994 | S. cerevisiae deletion strains, locus YDL035C, strain GPR1, active compounds read low 1.02 | S. cerevisiae deletion strains, locus YDL074C, strain BRE1, active compounds read low 1 | S. cerevisiae deletion strains, locus YDL101C, strain DUN1, active compounds read low 0.997 | S. cerevisiae deletion strains, locus YDL185W, strain tfp1, active compounds read low 1 | S. cerevisiae deletion strains, locus YDL192W, strain arf1, active compounds read low 0.987 | S. cerevisiae deletion strains, locus YDR101C, strain arx1, active compounds read low 0.988 | S. cerevisiae deletion strains, locus YDR162C, strain NBP2, active compounds read low 1.01 | S. cerevisiae deletion strains, locus YDR318W, strain mcm21, active compounds read low 0.993 | S. cerevisiae deletion strains, locus YDR388W, active compounds read low 0.996 | S. cerevisiae deletion strains, locus YDR502C, strain sam2, active compounds read low 0.983 | S. cerevisiae deletion strains, locus YER110C, active compounds read low 0.989 | S. cerevisiae deletion strains, locus YER155C, strain BEM2, active compounds read low 1.01 | S. cerevisiae deletion strains, locus YER167W, strain BCK2, active compounds read low 1 | S. cerevisiae deletion strains, locus YGL078C, strain dbp3, active compounds read low 0.999 | S. cerevisiae deletion strains, locus YGL086W, strain mad1, active compounds read low 1.01 | S. cerevisiae deletion strains, locus YGL248W, strain PDE1, active compounds read low 0.997 | S. cerevisiae deletion strains, locus YGR078C, strain PAC10, active compounds read low 0.997 | S. cerevisiae deletion strains, locus YGR135W, strain pre9, active compounds read low 0.993 | S. cerevisiae deletion strains, locus YGR229C, strain SMI1, active compounds read low 1.01 | S. cerevisiae deletion strains, locus YGR252W, strain gcn5, active compounds read low 0.939 | S. cerevisiae deletion strains, locus YHR079C, strain IRE1 (second series), active compounds read low 0.988 | S. cerevisiae deletion strains, locus YHR094C, strain hxt1, active compounds read low 0.991 | S. cerevisiae deletion strains, locus YHR129C, strain ARP1, active compounds read low 0.998 | S. cerevisiae deletion strains, locus YHR200W, strain rpn10, active compounds read low 0.99 | S. cerevisiae deletion strains, locus YIL066C, strain RNR3, active compounds read low 1.01 | S. cerevisiae deletion strains, locus YIL073C, strain SPO22, active compounds read low 1.04 | S. cerevisiae deletion strains, locus YIL125W, strain kgd1, active compounds read low 0.991 | S. cerevisiae deletion strains, locus YIR030C, strain dcg1, active compounds read low 0.996 | S. cerevisiae deletion strains, locus YJL095W, strain BCK1, active compounds read low 0.988 | S. cerevisiae deletion strains, locus YJL134W, strain LCB3, active compounds read low 1.01 | S. cerevisiae deletion strains, locus YJL168C, strain set2, active compounds read low 0.998 | S. cerevisiae deletion strains, locus YJL187C, strain SWE1 (second series), active compounds read low 0.996 | S. cerevisiae deletion strains, locus YJR043C, strain POL32, active compounds read low 1.01 | S. cerevisiae deletion strains, locus YKL009W, strain mrt4, active compounds read low 1.01 | S. cerevisiae deletion strains, locus YKL068W, active compounds read low 1 | S. cerevisiae deletion strains, locus YKL085W, strain MDH1 (second series), active compounds read low 0.998 | S. cerevisiae deletion strains, locus YKL085W, strain MDH1, active compounds read low 0.998 | S. cerevisiae deletion strains, locus YKR001C, strain vps1, active compounds read low 0.98 | S. cerevisiae deletion strains, locus YLR039C, strain RIC1, active compounds read low 1.02 | S. cerevisiae deletion strains, locus YLR058C, strain SHM2, active compounds read low 1 | S. cerevisiae deletion strains, locus YLR102C, strain apc9, active compounds read low 0.994 | S. cerevisiae deletion strains, locus YLR262C, strain YPT6, active compounds read low 1.04 | S. cerevisiae deletion strains, locus YLR268W, strain sec22, active compounds read low 1 | S. cerevisiae deletion strains, locus YLR330W, strain CHS5, active compounds read low 1 | S. cerevisiae deletion strains, locus YLR371W, strain rom2, active compounds read low 0.988 | S. cerevisiae deletion strains, locus YLR418C, strain cdc73, active compounds read low 0.985 | S. cerevisiae deletion strains, locus YML016C, strain PPZ1, active compounds read low 1 | S. cerevisiae deletion strains, locus YML032C, strain rad52, active compounds read low 0.998 | S. cerevisiae deletion strains, locus YML124C, strain tub3, active compounds read low 0.996 | S. cerevisiae deletion strains, locus YMR078C, strain ctf18, active compounds read low 1.01 | S. cerevisiae deletion strains, locus YMR223W, strain ubp8, active compounds read low 0.983 | S. cerevisiae deletion strains, locus YMR263W, strain SAP30, active compounds read low 0.998 | S. cerevisiae deletion strains, locus YMR307W, strain GAS1, active compounds read low 0.98 | S. cerevisiae deletion strains, locus YNL067W, strain RPL9B, active compounds read low 0.996 | S. cerevisiae deletion strains, locus YNL128W, strain TEP1, active compounds read low 1.02 | S. cerevisiae deletion strains, locus YNL233W, strain BNI4, active compounds read low 1.02 | S. cerevisiae deletion strains, locus YNL250W, strain rad50, active compounds read low 1 | S. cerevisiae deletion strains, locus YNL271C, strain bni1, active compounds read low 1 | S. cerevisiae deletion strains, locus YNL298W, strain CLA4, active compounds read low 0.987 | S. cerevisiae deletion strains, locus YNL307C, strain MCK1, active compounds read low 0.994 | S. cerevisiae deletion strains, locus YNR052C, strain pop2, active compounds read low 0.979 | S. cerevisiae deletion strains, locus YOL012C, strain htz1 1.33 | S. cerevisiae deletion strains, locus YOL147C, strain pex11, active compounds read low 0.992 | S. cerevisiae deletion strains, locus YOR061W, strain CKA2, active compounds read low 1.01 | S. cerevisiae deletion strains, locus YOR069W, strain VPS5, active compounds read low 0.999 | S. cerevisiae deletion strains, locus YOR136W, strain idh2, active compounds read low 1.01 | S. cerevisiae deletion strains, locus YOR144C, strain elg1, active compounds read low 0.99 | S. cerevisiae deletion strains, locus YOR184W, strain ser1, active compounds read low 1.01 | S. cerevisiae deletion strains, locus YOR316C, strain cot1, active compounds read low 0.992 | S. cerevisiae deletion strains, locus YPL241C, strain CIN2, active compounds read low 1.01 | S. cerevisiae deletion strains, locus YPR119W, strain clb2, active compounds read low 0.998 | S. cerevisiae deletion strains, locus YPR141C, strain kar3, active compounds read low 1 | S. cerevisiae deletion strains, locus YPR163C, strain tif3, active compounds read low 1 | S. cerevisiae deletion strains, locus YPR167C, strain met16, active compounds read low 1 | S. cerevisiae deletion strains, strain wtn01, active compounds read low 0.992 | S. cerevisiae strains, strain wild type, active compounds read low 1.01
